Shown are actives, neighbours in structure and some others; about 0.24% of the full set was active somewhere.
TsaE inh = YjeE (TsaE) inhibition, E. coli; P0AF67; purified YjeE enzyme, qHTS inhibition assay; Potency, µM; 0.05% of 71,000 active; AID 605
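Purified YjeE (10 uM) with BODIPY Texas Red-labeled ADP probe (2 uM); compounds pin-transferred, 15 min at room temperature. Binding inhibition read as decreased fluorescence polarization; ADP titration as control.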
BRCT inh red = inhibitors of human BRCA1 BRCT-phosphoprotein interaction (red fluorophore) | BRCT-phosphopeptide binding, red fluorescence polarization | Potency, µM (titrated, usually from 76.9 µM), for inactives: at the highest dose activity change, negative = inhibition, actives largely listed as inhibitors | 0.03% of 75,000 active | AID 892; further: on the % scale 0 is the no-effect control and ±100 the full control effect
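Rhodamine-labelled pBACH1 10-mer (100 nM) bound to BRCT domain (100 nM) at pH 7.3; compounds incubated 12 min room temperature, polarization read. Free peptide defines full inhibition; unlabelled decapeptide titrated as control.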
BRCT inh green = inhibitors of human BRCA1 BRCT-phosphoprotein interaction (green fluorophore) | AID 875 | Potency, µM (highest dose often 76.9 µM), inactives show at the highest dose activity change, negative = inhibition, usual class: inhibitors | BRCA1 BRCT-phosphopeptide binding, green fluorescence polarization | 0.05% of 75,000 active;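 further: potency means the concentration at half of the fitted maximal effect; plate controls were peptide without protein for full effect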
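Compounds were incubated for 12 min at room temperature with a complex of 100 nM fluorescein-tagged pBACH1 decapeptide and 250 nM His-tagged BRCT protein. Buffer was phosphate pH 7.3 with EDTA, DTT and Tween 20. Disruption of binding lowers the polarization signal.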
DNA Pol III inh = inhibitors of bacterial DNA polymerase III holoenzyme; 0.25% of 71,000 active; AID 603; reconstituted DNA polymerase III holoenzyme replication, biochemical; Potency, µM (series often up to 57.1 µM), for inactives: at the top dose activity change, negative = inhibition; further: potency means the concentration at half of the fitted maximal effect; on the % scale 0 is the no-effect control and ±100 the full control effect
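Reconstituted *E. coli* holoenzyme (0.35 nM Pol III, 1 nM beta, 154 nM SSB, 2 nM primase) was preincubated with compound for 15 min at RT. Synthesis on 1.4 nM ssM13Gori ran 35 min, then was stopped with PicoGreen/EDTA and read as dsDNA fluorescence.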
* marks the source's active call; other numbers are inactive results; i = inactive; ? = inconclusive; nt = not tested or not shown; ! = not active in a repeat; [ ] = dose if it differs, or a comment. The call rests on the fitted dose curve; in most records, active means well fitted curve in the direction sought with a large enough effect; inconclusive means small, poorly fitted or top-dose-only effect, or another doubt; inactive means no such curve, though single readings can be large; an effect the other way counts as inactive or inconclusive.

SMILES	TsaE inh	BRCT inh red	BRCT inh green	DNA Pol III inh
Nc1c(S(=O)(=O)O)cc(Nc2ccc(Nc3nc(Cl)nc(Nc4ccc(S(=O)(=O)O)cc4)n3)c(S(=O)(=O)O)c2)c2c1C(=O)c1ccccc1C2=O	50.1µM*	4.4%	?	39.8µM*
COc1ccccc1-c1cncnc1NCCNC(C)=O	i	0.0%	-0.8%	-3.8%
O=c1cc(-c2ccccc2O)oc2c(O)c(O)ccc12	i	-0.6%	-2.0%	0.501µM*
CC(C)[C@H](Nc1ncnc2nc[nH]c12)C(=O)O	i	-1.6%[15.4 µM]	-0.2%[15.4 µM]	-5.2%[11.4 µM]
O=C(O)C1=CC(=C(c2ccc(O)c(C(=O)O)c2)c2ccc(O)c(C(=O)O)c2)C=CC1=O	i	6.0%	15.8µM*	0.0794µM*
c1coc(C2Nc3cccc4cccc(c34)N2)c1	i	?	?	3.98µM*
CC(=O)[C@@H]1[C@H]2[C@@H](C(=O)[C@H]3OC[C@H]2O3)[C@@H]2C=Cc3ccccc3N12	i	nt	nt	-1.0%
CN(C)Cc1ccccc1-c1cncnc1NCc1cccnc1	i	0.4%	-2.6%	-4.5%
CCOC(=O)C1CCN(C(=O)Nc2ccc3nc(-c4ccco4)c(-c4ccco4)nc3c2)CC1	i	?	-29.1%	12.6µM*
COc1ccc(-c2coc3ccc(O[C@@H]4O[C@@H](COC(C)=O)[C@@H](OC(C)=O)[C@@H](OC(C)=O)[C@H]4OC(C)=O)c(OC(C)=O)c3c2=O)cc1	i	nt	nt	-4.9%
CC(CN(C)C)NC(=O)c1ccc(-n2c(=O)c(=O)[nH]c3ccccc32)cc1 (stereo not given)	nt	-1.9%	-1.4%	nt
CCOC(=O)N1CCN(C(=O)c2cnn3ccccc23)CC1	31.6µM*	0.9%	0.1%	-0.7%
Oc1ccc(Nc2nc(N3CCCC3)c3ccccc3n2)cc1	i	-3.7%	-2.1%	31.6µM*
O=C(O)c1cccc(-n2cccc2/C=N/O)c1	i	-4.9%	-3.3%	15.8µM*
O=c1oc(-c2ccco2)nc2ccccc12	i	-0.5%	2.6%	-7.4%
CN(C)CCOc1nc(-c2ccccc2)nc2c1oc1ccccc12	i	-0.2%	2.8%	25.1µM*
CC(C)CN1CC[C@@]2(CCCN(C(=O)c3cc(C(F)(F)F)cc(C(F)(F)F)c3)C2)C1	i	0.1%	-0.8%	-7.3%
Cc1ccc(/C=c2\sc3nc(-c4ccco4)nn3c2=O)o1	i	-8.0%	-0.2%	3.98µM*
COc1cccc([C@@H]2Oc3ccc(OC)cc3/C(=N/O[C@@H](C)CN3CCCc4nc(C)c(C)cc43)[C@@H]2O)c1	nt	0.0%[15.4 µM]	-0.8%[15.4 µM]	nt
COCCn1c(=O)c(C)nc2cnc(Oc3ccccc3)nc21	i	0.3%	1.3%	-3.1%
CC(=O)OC[C@@H]1O[C@@H](O/N=C2/C[C@@H](O)[C@@H](O)[C@@H]3[C@H]4C(=O)N(c5ccc(F)cc5F)C(=O)[C@@H]4CC[C@@H]23)[C@H](OC(C)=O)[C@H](OC(C)=O)[C@@H]1OC(C)=O	nt	1.2%[15.4 µM]	-1.2%[15.4 µM]	nt
CCCn1c(C)nc2c(NC(C)CN(C)C)nc(C)nc21 (stereo not given)	i	-1.0%	-3.4%	4.0%
O=C(Nc1cccc(C(=O)Nc2ccc(S(=O)(=O)O)c3cc(S(=O)(=O)O)cc(S(=O)(=O)O)c23)c1)Nc1cccc(C(=O)Nc2ccc(S(=O)(=O)O)c3cc(S(=O)(=O)O)cc(S(=O)(=O)O)c23)c1	i	8.5%	2.6%	12.6µM*
Nc1ccccc1C(=O)C[C@@H](N)C(=O)O	i	nt	nt	2.7%
CC1=C/C(=C(/c2ccc(O)c(C)c2)c2ccccc2C(=O)O)C=CC1=O	i	-2.9%[15.4 µM]	2.2%[15.4 µM]	-12.9%[11.4 µM]
SMILES	TsaE inh	BRCT inh red	BRCT inh green	DNA Pol III inh
CC(=O)Nc1cccc(C(=O)Nc2ccccc2C(=O)O)c1	i	-4.8%	-0.7%	-4.4%
CN(C)[C@H]1C(=O)C(C(=O)NCN2CCCC2)=C(O)[C@]2(O)C(=O)C3=C(O)c4c(O)cccc4[C@](C)(O)[C@H]3C[C@H]12	i	-20.6%[15.4 µM]	-14.9%[15.4 µM]	3.16µM*
COc1cccc(Cn2c(=O)c(-c3ccc(Cl)cc3)nc3cnc(N4CCOCC4)nc32)c1	i	0.3%	-1.7%	-1.1%
C=CC1=C(C)C2=Cc3c(C=C)c(C)c4[n]3[Sn+2][n]3c(c(C)c(CCC(=O)O)c3=CC3=NC(=C4)C(C)=C3CCC(=O)O)=CC1=N2	79.4µM*	?	-9.7%	39.8µM*
O=c1cc(-c2ccc(O)c(O)c2)oc2cc(O[C@@H]3O[C@@H](CO)[C@@H](O)[C@@H](O)[C@H]3O)cc(O)c12	i	nt	nt	1µM*
CCOc1ccc2c(ccc(/C=C\c3cc(C)c4cccnc4c3O)[n+]2C)c1	i	-0.8%[15.4 µM]	1.0%[15.4 µM]	3.16µM*
Oc1cccc2ccc(SSc3ccc4cccc(O)c4n3)nc12	i	1.3%[15.4 µM]	-1.9%[15.4 µM]	-11.0%[11.4 µM]
CC(=O)Oc1ccc(/C=C\C(=O)C[C@@H]2O[C@@H](Oc3cc(OC(C)=O)c4c(c3)O[C@@H](c3ccc(OC(C)=O)cc3)CC4=O)[C@H](OC(C)=O)[C@H](OC(C)=O)[C@@H]2OC(C)=O)cc1	i	nt	nt	-4.0%
Nc1ccc(O)c(C(=O)O)c1	i	?	-2.9%	15.8µM*!
Cc1ccccc1CN1C2=NCCN2C(=O)C2=C1CCN(Cc1ccccc1)C2	i	-0.8%[15.4 µM]	-0.9%[15.4 µM]	-8.6%[11.4 µM]
O=c1cc(-c2ccccc2)oc2c(O)c(O)ccc12	nt	1.5%	-0.8%[3.08 µM]	nt
Cc1cccc(CNc2ncncc2-c2ccccc2CN(C)C)c1	i	1.9%	-0.6%	2.0%
Oc1cc(O)cc(/C=C\c2ccc(O)c(O)c2)c1	i	-1.5%	-3.3%	-21.8%
O=C(NC1CCCC1)c1ccc2nc(-c3ccco3)c(-c3ccco3)nc2c1	i	-3.4%	-2.5%	-21.9%
CSc1nc(N)c2ncn([C@H]3O[C@H](COP(=O)(O)OP(=O)(O)O)[C@@H](O)[C@@H]3O)c2n1	50.1µM*	-1.1%	-2.2%	-3.0%
O=C1OC2(c3cc(Br)c(O)c(Br)c3Oc3c2cc(Br)c(O)c3Br)c2c(Cl)c(Cl)c(Cl)c(Cl)c21	39.8µM*	2.51µM*	?	78.0%
O=C1C(Cl)=C(NCCN2CCOCC2)C(=O)c2ncccc21	nt	-1.4%	-2.8%	nt
O=C1CCN2C=Nc3cccc4ccc1c2c34	i	0.1%	15.8µM*	119.2%
Cc1cc(-c2ccc(N=Nc3ccc4c(S(=O)(=O)O)cc(S(=O)(=O)O)c(N)c4c3O)c(C)c2)ccc1N=Nc1ccc2c(S(=O)(=O)O)cc(S(=O)(=O)O)c(N)c2c1O	79.4µM*	?	31.6µM*	7.94µM*
O=C(O)C1Nc2c(C(=O)N3CCOCC3)cccc2C2C=CCC12 (stereo not given)	i	-6.8%	-1.4%	-24.4%
Cc1ccc(N=Nc2c(O)c(S(=O)(=O)O)cc3cc(S(=O)(=O)O)ccc23)c(C)c1	i	-0.2%[15.4 µM]	-1.6%[15.4 µM]	-14.7%[11.4 µM]
O=[N+]([O-])c1cccc2c[nH]nc12	i	-18.1%	-8.1%	15.8µM*
CCN1CCCC1CNC(=O)c1ccc(-n2c(=O)c(=O)[nH]c3ccccc32)cc1 (stereo not given)	nt	-1.5%	-2.5%	nt
CCOc1ccc2nc(C)cc(C(=O)O)c2c1	i	0.3%	0.4%	-5.1%

Assay outcomes as filed in PubChem BioAssay.
